{"source": "the supplement of paper PMC8728848", "binders": {"B1": {"name": "Blon2355mut (Bifidobacterium longum) (protein)", "chain": "MVQEPTLEWHVIPEPTNVEPLVGTCSLPLSGTVVEQRGADDAEAVFARQLVDDIKRVCGGRWQVASGEVQREVTLRTSPSLDDWSYVLEVSPDGVVITGSGFEGVRDGVQTLRQIIRQIGLTIPCMVIRDRPAFSTRGYYLDVTRGRVPSMAWLKSWVDRLCFYKYNQFQLYIEHTFQFNGLSEVWRGADPLTSSDILELDSYCAARGIELVPSVSTFGHHYTALRTRQLRDLGEFPEDADRPFSLIERMTHHTLNITDERSYEFSTSLIDELMPLFRSRKFNICANETFDLGKGRSKQESAKRGVGAMYADFVERLCRHVDDRGHDVMVWADVALEHPEIIDTLPKNITWLNWQYEPNVDDGTTAALADAGATQMVCPAVWCWNALIPRIDDAWNNITRMARHGRAHDVSGMLVTDWGDFGHVNDPRMSVPGMIFGAQQSWNPDAELSEVDMLSRISTIEYGDHTGSVVGALRGASAKGGFSWSDLVTYLELDDGRGGCNTEIVRVMGCLEAYRNDLPQSGQARLADARVSMLRTLRDSILAGRELNGKLDDAAKDITQLLRVAGDPSSAAVWSLAIDGQRLLNRVGLALLAAHGVVRQDEAGIDAAKLADELECWTEQYSRLWHEVSRQSELARIQHVVWRAADVLRSI"}}, "test_in_all_cases": "glycan array binding signal (z-score within array); higher = stronger binding", "settings_in_all_cases": "glycan notation: IUPAC condensed, linker removed", "key": {"[1]": {"target": "Fuc(a1-2)Gal(b1-3)GalNAc(b1-3)Gal", "procedure,_shortened": "(§1)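 The binding signal is a Z-score computed within each array. Data were drawn from 3228 arrays in the Consortium for Functional Glycomics database, restricted to those with a known protein sequence. Scores were averaged over arrays of the same protein sequence at different concentrations or buffers, and over linkers, and negative values can be taken as non-binding.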"}, "[2]": {"target": "Fuc(a1-2)Gal(b1-3)GlcNAc(b1-2)Man(a1-3)[Fuc(a1-2)Gal(b1-3)GlcNAc(b1-2)Man(a1-6)]Man(b1-4)GlcNAc(b1-4)GlcNAc", "procedure,_shortened": "as §1"}, "[3]": {"target": "Fuc(a1-2)Gal(b1-4)GlcNAc(b1-3)[Fuc(a1-2)Gal(b1-4)GlcNAc(b1-6)]GalNAc", "procedure,_shortened": "as §1"}, "[4]": {"target": "Fuc(a1-2)Gal3S(b1-4)GlcNAc", "procedure,_shortened": "as §1"}, "[5]": {"target": "Fuc(a1-2)[Gal(a1-3)]Gal(b1-4)Glc", "procedure,_shortened": "as §1"}, "[6]": {"target": "Fuc(a1-2)[Gal(a1-3)]Gal(b1-4)GlcNAc(b1-2)Man(a1-3)[Fuc(a1-2)[Gal(a1-3)]Gal(b1-4)GlcNAc(b1-2)Man(a1-6)]Man(b1-4)GlcNAc(b1-4)GlcNAc", "procedure,_shortened": "as §1"}, "[7]": {"target": "Fuc(a1-3)[Gal(b1-4)]GlcNAc(b1-4)Gal(b1-4)[Fuc(a1-3)]GlcNAc(b1-4)Gal(b1-4)[Fuc(a1-3)]GlcNAc", "procedure,_shortened": "as §1"}, "[8]": {"target": "Fuc(a1-3)[Gal3S(b1-4)]GlcNAc6S", "procedure,_shortened": "as §1"}, "[9]": {"target": "Fuc(a1-3)[GalNAc(b1-4)]GlcNAc", "procedure,_shortened": "as §1"}, "[10]": {"target": "Gal(a1-3)Fuc(a1-2)Gal(b1-4)GlcNAc(b1-3)[Gal(a1-3)Fuc(a1-2)Gal(b1-4)GlcNAc(b1-6)]GalNAc", "procedure,_shortened": "as §1"}, "[11]": {"target": "Gal(a1-3)[Gal(a1-4)]Gal(b1-4)GlcNAc", "procedure,_shortened": "as §1"}, "[12]": {"target": "Gal(b1-3)GalNAc(a1-3)[Fuc(a1-2)]Gal(b1-4)Glc", "procedure,_shortened": "as §1"}, "[13]": {"target": "Gal(b1-3)[Fuc(a1-4)]GlcNAc(b1-3)Gal(b1-3)[Fuc(a1-4)]GlcNAc", "procedure,_shortened": "as §1"}, "[14]": {"target": "Gal(b1-4)GalNAc(b1-3)[Fuc(a1-2)]Gal(b1-4)GlcNAc", "procedure,_shortened": "as §1"}, "[15]": {"target": "Gal(b1-4)GlcNAc(b1-2)Man(a1-3)[Gal(b1-4)GlcNAc(b1-2)Man(a1-6)]Man(b1-4)GlcNAc(b1-4)GlcNAc", "procedure,_shortened": "as §1"}, "[16]": {"target": "Gal(b1-4)GlcNAc(b1-2)Man(a1-3)[Gal(b1-4)GlcNAc(b1-2)Man(a1-6)][GlcNAc(b1-4)]Man(b1-4)GlcNAc(b1-4)[Fuc(a1-6)]GlcNAc", "procedure,_shortened": "as §1"}, "[17]": {"target": "Gal(b1-4)GlcNAc(b1-2)[Gal(b1-4)GlcNAc(b1-6)]Man(a1-6)[GlcNAc(b1-4)][Gal(b1-4)GlcNAc(b1-2)[Gal(b1-4)GlcNAc(b1-4)]Man(a1-3)]Man(b1-4)GlcNAc(b1-4)[Fuc(a1-6)]GlcNAc", "procedure,_shortened": "as §1"}, "[18]": {"target": "Gal(b1-4)GlcNAc(b1-3)Gal(b1-3)GlcNAc", "procedure,_shortened": "as §1"}, "[19]": {"target": "Gal(b1-4)GlcNAc(b1-3)Gal(b1-4)Glc", "procedure,_shortened": "as §1"}, "[20]": {"target": "Gal3S(b1-4)Glc", "procedure,_shortened": "as §1"}, "[21]": {"target": "Gal3S(b1-4)[Fuc(a1-3)]Glc6S", "procedure,_shortened": "as §1"}, "[22]": {"target": "Gal4S6S(b1-4)GlcNAc", "procedure,_shortened": "as §1"}, "[23]": {"target": "Gal6S(b1-4)Glc6S", "procedure,_shortened": "as §1"}, "[24]": {"target": "GalNAc(b1-3)GlcNAc", "procedure,_shortened": "as §1"}, "[25]": {"target": "GalNAc(b1-4)GlcNAc", "procedure,_shortened": "as §1"}, "[26]": {"target": "GalNAc(b1-4)GlcNAc(b1-3)GalNAc(b1-4)GlcNAc", "procedure,_shortened": "as §1"}, "[27]": {"target": "GalNAc6S(b1-4)GlcNAc", "procedure,_shortened": "as §1"}, "[28]": {"target": "Glc(a1-4)Glc(a1-4)Glc(a1-4)Glc", "procedure,_shortened": "as §1"}, "[29]": {"target": "GlcNAc(a1-4)Gal(b1-4)GlcNAc", "procedure,_shortened": "as §1"}, "[30]": {"target": "GlcNAc(a1-4)Gal(b1-4)GlcNAc(b1-3)Gal(b1-4)GlcNAc", "procedure,_shortened": "as §1"}}, "note": "Many of the other results were omitted from the sample, so the strongest signals are more common in it than they were."}
{"binder": "B1", "values": [{"measurement": "glycan array binding signal (z-score)", "setting": "[1]", "value": 4.04}, {"measurement": "glycan array binding signal (z-score)", "setting": "[2]", "value": 2.69}, {"measurement": "glycan array binding signal (z-score)", "setting": "[3]", "value": -0.88}, {"measurement": "glycan array binding signal (z-score)", "setting": "[4]", "value": -0.915}, {"measurement": "glycan array binding signal (z-score)", "setting": "[5]", "value": -0.428}, {"measurement": "glycan array binding signal (z-score)", "setting": "[6]", "value": -0.395}, {"measurement": "glycan array binding signal (z-score)", "setting": "[7]", "value": -0.166}, {"measurement": "glycan array binding signal (z-score)", "setting": "[8]", "value": 0.088}, {"measurement": "glycan array binding signal (z-score)", "setting": "[9]", "value": 3.72}, {"measurement": "glycan array binding signal (z-score)", "setting": "[10]", "value": -1.04}, {"measurement": "glycan array binding signal (z-score)", "setting": "[11]", "value": 3.31}, {"measurement": "glycan array binding signal (z-score)", "setting": "[12]", "value": -1.53}, {"measurement": "glycan array binding signal (z-score)", "setting": "[13]", "value": -1.02}, {"measurement": "glycan array binding signal (z-score)", "setting": "[14]", "value": 0.202}, {"measurement": "glycan array binding signal (z-score)", "setting": "[15]", "value": -0.374}, {"measurement": "glycan array binding signal (z-score)", "setting": "[16]", "value": -0.951}, {"measurement": "glycan array binding signal (z-score)", "setting": "[17]", "value": -0.768}, {"measurement": "glycan array binding signal (z-score)", "setting": "[18]", "value": -1.26}, {"measurement": "glycan array binding signal (z-score)", "setting": "[19]", "value": 1.06}, {"measurement": "glycan array binding signal (z-score)", "setting": "[20]", "value": 2.74}, {"measurement": "glycan array binding signal (z-score)", "setting": "[21]", "value": 3.52}, {"measurement": "glycan array binding signal (z-score)", "setting": "[22]", "value": 0.175}, {"measurement": "glycan array binding signal (z-score)", "setting": "[23]", "value": 1.48}, {"measurement": "glycan array binding signal (z-score)", "setting": "[24]", "value": 0.179}, {"measurement": "glycan array binding signal (z-score)", "setting": "[25]", "value": 3.04}, {"measurement": "glycan array binding signal (z-score)", "setting": "[26]", "value": 0.796}, {"measurement": "glycan array binding signal (z-score)", "setting": "[27]", "value": -0.569}, {"measurement": "glycan array binding signal (z-score)", "setting": "[28]", "value": 2.06}, {"measurement": "glycan array binding signal (z-score)", "setting": "[29]", "value": -0.637}, {"measurement": "glycan array binding signal (z-score)", "setting": "[30]", "value": -0.378}]}
